Assay outcomes deposited in PubChem by National Center for Advancing Translational Sciences (NCATS).
Sampled rows, rich in hits. Any-hit rate of the full collection: about 2.8%.
WRN inhibitor: qHTS for Inhibitors of WRN Helicase. Bifunctional 3'-5' exonuclease/ATP-dependent helicase WRN (Homo sapiens), Q14191. WRN helicase unwinding, fluorescent forked duplex, kinetic. Potency, µM (top dose mostly 114 µM), actives largely listed as inhibitors. hit rate 0.46% among 360,000. AID 651768, 2012; further: nearly all actives have a fitted effect of over 55% in size
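Screening of the MLSMR collection measured strand separation of a quenched forked DNA duplex (100 nM) by 20 nM WRN with 2 mM ATP, all final. Compounds were preincubated with enzyme 15 min at room temperature.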
Pol eta inh-1: qHTS for Inhibitors of Polymerase Eta. AID 588591, 2011. recombinant Pol eta, fluorescent DNA replication assay. DNA polymerase eta (Homo sapiens), Q9Y253. Potency, µM (highest dose often 114 µM), actives largely listed as inhibitors. hit rate 1.2% among 390,000
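Pol eta (10 nM) was preincubated with compounds for 15 min at room temperature, after which fluorescent replication substrate (50 nM final) was added to start the reaction. Fluorescence was read kinetically at 0 and 10 min.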
POLB inh: qHTS Assay for Inhibitors of DNA Polymerase Beta | hit rate 1.3% among 340,000 | Potency, µM (doses to about 114 µM), most hits filed as inhibitors | Pol beta primer extension/strand displacement, fluorescence kinetic | AID 485314, 2010
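Pol beta (10 nM) was preincubated with compound for 15 min at room temperature. The reaction was then started with 50 nM substrate and read immediately and after a further 10 min at room temperature.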
Pol kappa inh-1: qHTS for Inhibitors of Polymerase Kappa; DNA polymerase kappa (Homo sapiens), Q9UBT6; purified Pol kappa, fluorescent DNA synthesis assay, 10 min; Potency, µM (series often up to 107 µM), most hits filed as inhibitors; hit rate 0.53% among 400,000; AID 588579, 2011
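Here, compound and 10 nM enzyme are combined for 15 min at room temperature; adding 50 nM substrate (final) starts DNA synthesis, tracked by fluorescence at 0 and 10 min against buffer-only wells.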
Pol iota inh: qHTS for Inhibitors of Polymerase Iota. DNA polymerase iota (Homo sapiens), Q9UNA4. AID 588590, 2011. hit rate 1% among 390,000. Potency, µM (series often up to 115 µM), most hits filed as inhibitors. Pol iota fluorescent replication assay, 10 min
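Fluorescent replication assay read twice, at 0 min and 10 min after adding 50 nM (final) substrate. Enzyme (10 nM) and compounds were first incubated 15 min at room temperature; enzyme-free buffer wells were negative controls.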
PI5P4Ka inh: qHTS for Inhibitors of phosphatidylinositol 5-phosphate 4-kinase (PI5P4K). hit rate 1.2% among 330,000. max response, %. PI5P4Kalpha enzyme, ADP-Glo luminescence, 60 min; active compounds read low. Phosphatidylinositol 5-phosphate 4-kinase type-2 alpha (Homo sapiens), P48426; active means max response of -50% or lower; inconclusive means between -30% and -50%; inactive means -30% or higher; further: value at the top dose of about 77 µM
Target sequence (P48426 whole entry, looked up): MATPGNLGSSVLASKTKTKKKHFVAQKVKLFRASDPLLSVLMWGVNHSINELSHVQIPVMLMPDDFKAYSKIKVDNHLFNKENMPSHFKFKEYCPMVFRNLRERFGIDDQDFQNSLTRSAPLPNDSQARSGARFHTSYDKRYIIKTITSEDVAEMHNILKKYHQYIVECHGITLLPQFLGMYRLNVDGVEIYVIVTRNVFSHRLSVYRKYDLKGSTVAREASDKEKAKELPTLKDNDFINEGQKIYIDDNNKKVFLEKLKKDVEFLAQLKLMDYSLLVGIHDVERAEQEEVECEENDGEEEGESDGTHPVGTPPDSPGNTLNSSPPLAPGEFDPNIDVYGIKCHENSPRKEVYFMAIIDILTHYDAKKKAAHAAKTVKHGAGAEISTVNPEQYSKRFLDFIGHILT
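Single end-point luminescence (ADP-Glo) quantified ADP from PI5P4Kalpha turnover; ATP 5 microM final, 1 h at RT, 0.1% CHAPS and 0.28 mM EGTA in HEPES pH 7.4.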
GALK inh confirm: Confirmation Assay for Inhibitors of Human Galactokinase (GALK) | purified GALK, Kinase-Glo ATP depletion luminescence | hit rate 70% among 150 | Potency, µM (highest dose often 115 µM), actives largely listed as inhibitors | shares compounds with Pol eta inh-1
GALK redox cs: Confirmatory Assay for Inhibitors of Human Galactokinase (GALK): Phenol-HRP redox assay counterscreen; shares compounds with Pol eta inh-1; Phenol red-HRP H2O2 redox cycling, absorbance 600 nm; Potency, µM (doses to about 115 µM), most hits filed as inhibitors; hit rate 40% among 150; AID 2035, 2009
HEK293 tox: Secondary Assay for Inhibitors of Human Galactokinase (GALK): HEK-293 Cell Viability Assay; shares compounds with Pol eta inh-1; HEK-293 viability, ATP luminescence (CellTiter-Glo), 24/48 h; Potency, µM (top dose mostly 46.1 µM), hits mostly inhibitors; hit rate 10% among 170; AID 2547, 2010
Pol kappa inh-2: qHTS for Inhibitors of Polymerase Kappa: Confirmatory Assay for Cherry-picked Compounds | shares compounds with Pol eta inh-1 | purified Pol-kappa, fluorescent strand-displacement substrate | Potency, µM, actives largely listed as inhibitors | hit rate 76% among 920
Pol eta inh-2: qHTS for Inhibitors of Polymerase Eta: Confirmatory Assay for Cherry-picked Compounds. shares compounds with Pol eta inh-1. Pol eta primer extension, TAMRA/BHQ fluorescence, 10 min. Potency, µM, hits mostly inhibitors. hit rate 64% among 2,600. AID 720502, 2013
Each line names hits and unclear results; the compound was inactive in the other large screens (follow-up assays come after a bar, where shown); ! = not active in a repeat. Unless noted, the call rests on the fitted dose curve; in most records, active means well fitted curve in the direction sought with a large enough effect; inconclusive means small, poorly fitted or top-dose-only effect, or another doubt; inactive means no such curve, though single readings can be large; an effect the other way counts as inactive or inconclusive.

Cn1nc(-c2ccccc2)nc2c(=O)n(C)c(=O)nc1-2	none (no result: WRN inhibitor, Pol eta inh-1, POLB inh, PI5P4Ka inh)
NC(N)=Nc1ccc2[nH]c3c(c2c1)C[C@]1(O)[C@@H]2Cc4ccc(O)c5c4[C@]1(CCN2CC1CC1)[C@@H]3O5	none (no result: WRN inhibitor, Pol eta inh-1, POLB inh, Pol iota inh, PI5P4Ka inh)
N#CC(C#N)=Cc1ccc(C=C(C#N)C#N)cc1	WRN inhibitor inconclusive, Pol eta inh-1 44.7µM, POLB inh inconclusive, Pol iota inh inconclusive | Pol eta inh-2 inconclusive
Cc1ccc(N2C(=O)NC(=O)/C(=C\c3ccoc3)C2=O)cc1	WRN inhibitor inconclusive, Pol eta inh-1 50.1µM, POLB inh inconclusive, Pol kappa inh-1 inconclusive, Pol iota inh 31.6µM, PI5P4Ka inh inconclusive | Pol eta inh-2 47.8
Clc1ccc(C(c2ccc(Cl)cc2)n2cc[n+](CC(OCc3ccc(Cl)cc3Cl)c3ccc(Cl)cc3Cl)c2)cc1 (stereo not given)	WRN inhibitor inconclusive, Pol eta inh-1 inconclusive, Pol iota inh inconclusive | Pol kappa inh-2 67
O=c1oc2ccccc2c(O)c1C(c1ccc([N+](=O)[O-])cc1)c1c(O)c2ccccc2oc1=O	WRN inhibitor inconclusive, Pol eta inh-1 20µM, POLB inh 50.1µM, Pol kappa inh-1 inconclusive, Pol iota inh inconclusive, PI5P4Ka inh inconclusive | GALK inh confirm 26.6µM | GALK redox cs inactive | HEK293 tox inactive
Cc1ccc(N2C(=O)NC(=O)/C(=C\c3cc(C)n(-c4ccc(C(=O)O)cc4)c3C)C2=O)cc1	Pol eta inh-1 35.5µM, POLB inh inconclusive, Pol kappa inh-1 inconclusive, Pol iota inh 25.1µM | Pol eta inh-2 inconclusive
O=C(O)CC1OCC=C2CN3CCC45C6=CC(=O)C(=O)C([N+](=O)[O-])=C6NC4C1C2CC35 (stereo not given)	Pol eta inh-1 5.01µM, POLB inh inconclusive, Pol kappa inh-1 39.8µM, Pol iota inh 1.78µM! | GALK inh confirm 10.6µM | GALK redox cs 5.3µM | HEK293 tox inactive
O=C(Cn1c(=O)n(Cc2ccccc2)c(=O)c2sc3ccccc3c21)NCc1ccccc1Cl	none (no result: WRN inhibitor, PI5P4Ka inh)
Cc1sc(-n2c(C)cc(C=C3C(=O)NC(=O)NC3=O)c2C)c(C#N)c1C	Pol iota inh inconclusive
COC(=O)/C=C/C(=O)N[C@@H]1CC[C@@]2(O)[C@H]3Cc4ccc(O)c5c4[C@@]2(CCN3CC2CC2)[C@H]1O5	none (no result: WRN inhibitor, Pol eta inh-1, POLB inh, Pol iota inh, PI5P4Ka inh)
CCc1ccc(N2C(=O)NC(=O)/C(=C\c3cc(C)n(-c4cc(C(=O)O)cc(C(=O)O)c4)c3C)C2=O)cc1	WRN inhibitor inconclusive, Pol eta inh-1 14.1µM, POLB inh 11.2µM, Pol kappa inh-1 inconclusive, Pol iota inh 20µM, PI5P4Ka inh -64.2 | Pol kappa inh-2 11.9 | Pol eta inh-2 30.1
